# Reference: PubChem BioAssay AID1030 (National Center for Advancing Translational Sciences (NCATS), 2008)
# About 16,000 (7.3%) of roughly 220,000 compounds were called active. Not shown: some 25% with an inconclusive outcome. The call rests on the fitted dose curve; in most records, active means well fitted inhibition curve with a large enough effect (not every such curve was filed as active); inconclusive means small, poorly fitted or top-dose-only effect, or another doubt; inactive means no such curve, though single readings can be large or run the other way. Many of the other results were omitted from the sample, so actives are more common in it than they were.
# Target: Aldehyde dehydrogenase 1A1 (Homo sapiens) (UniProt P00352)
# Test: qHTS Assay for Inhibitors of Aldehyde Dehydrogenase 1 (ALDH1A1);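 on activity, negative = inhibition: plate controls were no enzyme wells and a reference inhibitor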
# Conditions: Purified ALDH1A1, NADH fluorescence, propionaldehyde substrate; series mostly up to 75.3 µM; activity, negative = inhibition: at the top concentration
# Potency means the concentration at half of the fitted maximal effect.
# Chain of Aldehyde dehydrogenase 1A1 (Homo sapiens) (P00352 whole entry, looked up): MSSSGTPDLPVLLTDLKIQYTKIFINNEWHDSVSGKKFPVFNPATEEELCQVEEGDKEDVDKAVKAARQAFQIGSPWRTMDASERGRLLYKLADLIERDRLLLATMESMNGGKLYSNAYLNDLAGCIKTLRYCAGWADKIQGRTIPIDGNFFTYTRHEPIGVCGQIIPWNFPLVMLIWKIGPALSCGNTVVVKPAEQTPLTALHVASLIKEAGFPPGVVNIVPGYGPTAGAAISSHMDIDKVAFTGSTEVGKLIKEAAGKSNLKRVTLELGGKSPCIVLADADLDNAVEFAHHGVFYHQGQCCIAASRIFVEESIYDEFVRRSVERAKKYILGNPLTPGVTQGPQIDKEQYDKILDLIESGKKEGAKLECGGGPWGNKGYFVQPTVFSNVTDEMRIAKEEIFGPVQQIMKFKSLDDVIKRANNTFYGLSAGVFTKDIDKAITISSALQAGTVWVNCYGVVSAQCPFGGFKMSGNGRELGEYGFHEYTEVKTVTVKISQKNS
SMILES,"activity, negative = inhibition",Potency
Cc1ccc(C(=O)NNC(=O)c2cccs2)cc1,15.8% (inactive),
CC(C)C(NC(=O)C1CCC(C(C)(C)C)CC1)C(=O)NCCCN1CCCCC1 (stereo not drawn),1.26% (inactive),
N#Cc1cccc(Nc2c3c(nc4ccccc24)CCCC3)c1,2.92% (inactive),
O=C(Nc1ccc(Br)cn1)c1ccc([N+](=O)[O-])o1,-5% (inactive),
COc1ccc(OC)c(S(=O)(=O)NCCC(C)C)c1,,14.1 µM (active)
O=C1N=C2SCCN2/C1=C\c1c(Cl)cccc1Cl,-0.867% (inactive),
COc1cccc(C(=O)Nc2cccnc2)c1OC,2.58% (inactive),
Cc1cc(Cl)ccc1NNC(=O)c1snnc1C,4.29% (inactive),
CCOC(=O)N1CC=C2C(C#N)=C(N)C(C#N)(C#N)[C@H](c3cccs3)[C@H]2C1,,20 µM (active)
CC(Sc1nnnn1C)C(=O)NC(=O)NC1CCCCC1 (stereo not drawn),-4.37% (inactive),
Nc1ccc(C(=O)NCc2ccccc2)cc1,11.1% (inactive),
CC(C)C1=CC2=CC[C@H]3[C@](C)(C(=O)O)CCC[C@]3(C)C2CC1 (stereo partly drawn),-11% (inactive),
O=C(Nc1ccc(N2CCN(C(=O)C3CC3)CC2)cc1)c1cccs1,-2.48% (inactive),
CCOc1ccccc1/C=N/NC(=O)CNC(=O)COc1ccccc1,-5.79% (inactive),
N#Cc1ccc(C(c2nnnn2CCc2ccccc2)N2CCCCCC2)cc1 (stereo not drawn),-7.57% (inactive),
CC(=O)NC1C(Oc2ccc(C=O)cc2)OC(COC(C)=O)C(OC(C)=O)C1OC(C)=O (stereo not drawn),,3.55 µM (active)
CCC1SC(CC)C(=O)N(CC(=O)NC2CCCCC2)C1=O (stereo not drawn),-2.09% (inactive),
CC(C)(C)NC(=O)CN(C(=O)c1ccc(Cl)nc1)c1cccc2ccccc12,12.2% (inactive),
O=C(Nc1cccc(Cl)c1)c1cc([N+](=O)[O-])ccc1N1CCN(CCO)CC1,-7.69% (inactive),
CCN1CCC(=NNC(=O)c2ccc(C)c([N+](=O)[O-])c2)CC1,,4.47 µM (active)
COc1ccc(C(=O)CN2C(=O)NC(C)(c3ccc(C)cc3)C2=O)cc1OC (stereo not drawn),8.24% (inactive),
CCCCn1c(=S)[nH]c2ccccc2c1=O,-7.63% (inactive),
COc1cccc2c1OCC(CN1CCN(C3CCCCC3)C(CCO)C1)=C2 (stereo not drawn),-1.04% (inactive),
Cc1ccc(Cl)cc1NC(=S)N(CCN(C)C)Cc1cccs1,1.93% (inactive),
Cc1cccc(CSc2nnc(C)c(=O)n2N)c1,14.4% (inactive),

SMILES,"activity, negative = inhibition",Potency
COCCCNC(=S)NC(=O)c1ccc([N+](=O)[O-])cc1,,20 µM (active)
O=C(CSC1=Nc2ccccc2C2=NC(CC(=O)NCc3ccco3)C(=O)N12)NCc1ccco1 (stereo not drawn),,7.94 µM (active)
O=C(O)c1cccc(NC(=O)c2cc(-c3cccc(Cl)c3)nc3ccccc23)c1,-11.2% (inactive),
COc1ccc(CCn2ccc(O)c(Cc3ccc(Cl)cc3Cl)c2=O)cc1OC,1.64% (inactive),
Cc1ccc(COc2ccc(/C=N/NC(=O)CN3CCCCC3)cc2)cc1,8.06% (inactive),
C=CCn1c(COc2ccc(F)cc2)nnc1SCC(=O)Nc1cccc(S(N)(=O)=O)c1,-0.0485% (inactive),
C=CCn1c(CCc2ccc(OC(C)C)cc2)n[nH]c1=S,-5.12% (inactive),
COc1ccc(S(=O)(=O)N2CCCCC2)cc1Br,3.2% (inactive),
Cc1ccc(S(=O)(=O)N(C)CC(=O)OCC(=O)N2CC(=O)Nc3ccccc32)cc1,4.73% (inactive),
CCCCSc1nc2ccccc2[nH]1,-4.29% (inactive),
CCn1nc(C)c(CN2CCN(Cc3ccc(OC)c(C)c3C)C(CCO)C2)c1C (stereo not drawn),-0.693% (inactive),
COc1cc(C(=O)NCc2ccc3c(c2)cc(C)n3C)cc(OC)c1OC,3.23% (inactive),
COc1ccc(CN2C(=O)CC(Cc3ccc(C)cc3)C2=O)cc1OC (stereo not drawn),-6.24% (inactive),
Cc1ccccc1CS(=O)(=O)CC1(O)CCN(C(=O)c2cccc(C(F)(F)F)c2)CC1,8.45% (inactive),
CCC(=O)Nc1ccc(C(=O)N2CCN(C(=O)c3ccco3)CC2)cc1,-11.7% (inactive),
CCC(C)Sc1nc2c(c(=O)[nH]c(=O)n2C)n1CC(O)COc1cccc2ccccc12 (stereo not drawn),,25.1 µM (active)
c1ccc2c(C[n+]3csc4ccccc43)cccc2c1,,10 µM (active)
COc1cccc(NC(=O)NCc2ccc(F)cc2)c1,5.85% (inactive),
O=[N+]([O-])c1cccc(-c2nnc3c4ccccc4c4ccccc4n23)c1,-0.482% (inactive),
COc1ccc(C=Nc2cccc3ncccc23)cc1,,17.8 µM (active)
Cc1ccc(S(=O)(=O)N2CCCC2C(=O)NCc2ccco2)cc1 (stereo not drawn),,28.2 µM (active)
Cc1ccc(S(=O)(=O)N(C)CC(=O)N2CCc3ccccc32)cc1,-14.1% (inactive),
CCOC(=O)N1CCN(Cc2nc3c(c(=O)n(C)c(=O)n3C)n2Cc2ccccc2)CC1,,0.126 µM (active)
CCc1cccc(OC2OC(CO)C(O)C(O)C2NC(C)=O)c1 (stereo not drawn),2.58% (inactive),
COc1ccc(NC(=O)COC(=O)c2ccncc2)c(OC)c1,-0.318% (inactive),

SMILES,"activity, negative = inhibition",Potency
CCOc1cnc(C(=O)NNC(=O)c2ccccc2Br)o1,2.5% (inactive),
CCC(C)NC(=O)CN(C1CCCCC1)S(C)(=O)=O (stereo not drawn),0.821% (inactive),
Fc1ccccc1Cc1ccc(Cl)nn1,-3.18% (inactive),
Cc1nonc1NC(=O)CSc1nc2ccccc2cc1C#N,4.78% (inactive),
CCC(=O)/C(=C(/O)c1ccccc1)c1nc2ccccc2[nH]1,-6.36% (inactive),
Cc1cc(CO)nn1-c1ccc([N+](=O)[O-])cc1,4% (inactive),
Cc1cc(C)n(C(=O)c2ccc(S(=O)(=O)N3CCCC3)cc2)n1,-6.45% (inactive),
Cc1ccc(-n2c(Cc3cccs3)nnc2SCC(=O)OC(C)C)cc1,,5.62 µM (active)
Cc1cc(-c2n[nH]c(=S)n2/N=C/C(Br)=C/c2ccccc2)n[nH]1,,17.8 µM (active)
O=C(Oc1ccccc1C(=S)N1CCCCC1)c1cc([N+](=O)[O-])cc([N+](=O)[O-])c1,,8.91 µM (active)
COC(=O)c1cc(Cl)c(NC(=O)c2ccco2)cc1OC,-8.38% (inactive),
COc1cccc(NC(=O)C(C)Oc2ccccc2)c1 (stereo not drawn),2.31% (inactive),
O=C(/C=C/c1ccco1)Nc1ccc(Oc2ccccc2)cc1,2.63% (inactive),
Cc1[nH]n(C)c(=O)c1N=Nc1ccc(S(C)(=O)=O)cc1,7.33% (inactive),
O=C(N/N=C/c1ccco1)c1ccc(NC(=O)C2CC2)cc1,-3.27% (inactive),
CC(=O)c1cnc(SCC(=O)O)nc1C,6.8% (inactive),
COC(=O)c1c(NC(=O)CN2C(=O)NC(CCc3ccccc3)C2=O)sc2c1CCCCC2 (stereo not drawn),,20 µM (active)
Cc1ccccc1NC(=O)Nc1ccccc1N1CCCCC1,3.48% (inactive),
CC1=C(C)C(=O)OC(C(C)C2CCC3C4CC=C5CC(OC6OC(COC7OC(CO)C(O)C(O)C7O)C(O)C(O)C6O)CC(O)C5(C)C4CCC23C)C1 (stereo not drawn),-0.525% (inactive),
CN(C)c1ccc(/C=C/C(=O)c2ccc(C(C)(C)C)cc2)cc1[N+](=O)[O-],-0.256% (inactive),
COc1ccc(C)cc1NC(=O)Nc1ccccc1SC,-5.22% (inactive),
CC(C)Cn1c(CN(Cc2ccccc2)Cc2ccccc2)nc2c1c(=O)n(C)c(=O)n2C,-11.5% (inactive),
O=C(Nc1ccccc1)c1nnsc1S(=O)(=O)c1ccc(Cl)cc1,,2.24 µM (active)
